Assay results: PubChem BioAssay AID2528 (National Center for Advancing Translational Sciences (NCATS), 2010)
The whole screen tested about 350,000 compounds, of which about 700 (0.2%) were called active. The call rests on the fitted dose curve; in most records, active means well fitted inhibition curve with a large enough effect; inconclusive means small, poorly fitted or top-dose-only effect; inactive means flat fitted curve, though single readings scatter. Only a selection was taken, and actives are over-represented in it overall.

Biological target: RecQ-like DNA helicase BLM (Homo sapiens) (UniProt P54132)
Sequence (P54132 whole entry, looked up): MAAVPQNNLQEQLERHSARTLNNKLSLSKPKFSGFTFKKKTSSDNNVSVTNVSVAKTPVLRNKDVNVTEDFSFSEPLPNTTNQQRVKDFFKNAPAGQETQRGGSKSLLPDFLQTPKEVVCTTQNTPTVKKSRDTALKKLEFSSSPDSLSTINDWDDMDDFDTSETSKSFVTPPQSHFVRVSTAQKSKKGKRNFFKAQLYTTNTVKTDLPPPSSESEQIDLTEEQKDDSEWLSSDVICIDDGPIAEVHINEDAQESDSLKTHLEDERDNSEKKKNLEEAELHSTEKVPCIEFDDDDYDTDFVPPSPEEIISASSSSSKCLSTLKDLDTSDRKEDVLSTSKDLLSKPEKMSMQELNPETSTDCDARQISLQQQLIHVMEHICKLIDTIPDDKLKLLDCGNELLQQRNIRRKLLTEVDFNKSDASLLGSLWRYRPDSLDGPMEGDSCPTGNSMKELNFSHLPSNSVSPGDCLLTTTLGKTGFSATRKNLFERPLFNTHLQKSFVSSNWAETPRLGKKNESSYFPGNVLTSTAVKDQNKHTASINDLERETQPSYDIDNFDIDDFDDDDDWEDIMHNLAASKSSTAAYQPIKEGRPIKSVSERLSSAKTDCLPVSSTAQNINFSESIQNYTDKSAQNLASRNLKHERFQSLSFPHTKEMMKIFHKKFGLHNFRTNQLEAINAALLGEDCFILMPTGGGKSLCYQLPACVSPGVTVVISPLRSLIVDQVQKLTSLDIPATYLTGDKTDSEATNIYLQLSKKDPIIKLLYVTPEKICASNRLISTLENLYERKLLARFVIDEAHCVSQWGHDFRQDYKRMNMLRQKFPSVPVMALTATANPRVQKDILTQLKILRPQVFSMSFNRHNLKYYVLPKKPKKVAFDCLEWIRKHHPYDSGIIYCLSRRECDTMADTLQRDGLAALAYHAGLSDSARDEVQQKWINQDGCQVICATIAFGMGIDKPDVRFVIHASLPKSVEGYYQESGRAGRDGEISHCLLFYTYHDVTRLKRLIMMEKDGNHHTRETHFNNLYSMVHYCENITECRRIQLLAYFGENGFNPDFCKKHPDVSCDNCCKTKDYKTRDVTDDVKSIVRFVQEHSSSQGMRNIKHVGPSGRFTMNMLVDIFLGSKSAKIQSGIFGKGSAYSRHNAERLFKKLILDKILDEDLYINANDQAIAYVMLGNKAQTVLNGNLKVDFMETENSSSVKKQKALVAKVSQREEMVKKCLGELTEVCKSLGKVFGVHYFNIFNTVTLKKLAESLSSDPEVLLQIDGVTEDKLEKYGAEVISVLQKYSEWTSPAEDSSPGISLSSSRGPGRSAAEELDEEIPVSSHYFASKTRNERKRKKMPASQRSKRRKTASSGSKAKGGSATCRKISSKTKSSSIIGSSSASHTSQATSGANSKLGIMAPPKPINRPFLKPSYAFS
Test: qHTS Assay for Inhibitors of Bloom's syndrome helicase (BLM); further: nearly all actives have a fitted effect of over 35% in size
Details: recombinant BLM DNA unwinding, fluorescence dequenching; series mostly up to 56.1 µM; activity change, negative = inhibition: at the top concentration
Excerpt: Survival of cells and the faithful propagation of the genome depend on elaborate mechanisms of detecting and repairing DNA damage. Treatment of advanced cancer relies on radiation therapy or chemotherapy, which kill cancer cells by causing extensive DNA damage. It is often found, that cancer cells develop resistance to therapy through enhanced activity of DNA repair functions; this has led to an increased interest in developing drugs that interfere with DNA repair, which could sensitize cancer cells to conventional therapy.
This validation qHTS assay pertains to human BLM, which is important in resolving abnormal DNA structures formed during replication or homologous recombination. Shutting down the expression of BLM leads to chromosomal instability and higher radiation sensitivity in cultured cells.
The validation assay was a fluorescence quenching based kinetic qHTS for BLM Helicase DNA unwinding. The activity was measured as ATP-dependent separation of a 20-bp DNA duplex extended by 30-nt single-stranded tails (forked duplex). The forked DNA substrate was tagged with rhodamine fluorophore (carboxytetramethyl rhodamine, TAMRA) and BHQ-2 (Black Hole Quencher 2) dark quencher. Strand separation results in an increase in the fluorescence of TAMRA (excitation 525 nm, emission 598 nm). This substrate construct operates in a red-shifted region where very few compound library members have been noted to fluoresce (PubChem AIDs 593 and 594). An additional feature of the assay is the inclusion of 2.5 ug/ml poly (dIdC), to reduce interference by compounds such as DNA intercalators, a major source of false inhibitors.
Ian Hickson, University of Oxford
Opher Gileadi, Structural Genomics Consortium, University of Oxford
Screening Center PI: Austin, C.P.
Screening Center: NIH Chemical Genomics Center [NCGC]
Three uL of reaction buffer (25 mM Tris-HCl (pH 8.0), 5 mM NaCl, 2 mM MgCl2, 1mM DTT, 0.01% Tween- 20, and 2.5 ug/ml poly(dI-dC), including enzyme (50 nM BLM), were dispensed into a 1536-well Greiner black assay plate via solenoid-valve based nanoliter dispensers. Compounds (23 nl each in columns 5-48) and control (23 nl each in column 2 as dose-response) were transferred via a Kalypsys pintool equipped with a 1536-pin array. The plates were incubated for 15 min at room temperature, and then 1 ul of substrates (200 nM DNA and 2 mM ATP, final concentrations) was added to start the reaction. The plate was transferred into a ViewLux high-throughput CCD imager where the reaction progress was measured in a discontinuous kinetic mode (two reads spaced 2 hours apart, with intermediate room temperature incubation of the covered assay plate) by using standard red-fluorescence optics (excitation filter 525 nm, emission filter 598 nm). Enzyme-free and vehicle (DMSO) controls were included for signal normalization.
Potency means the concentration at half of the fitted maximal effect.

**Q.** With `COc1ccc(N2C(=O)/C(=C/c3ccco3)C(=O)NC2=S)cc1` as the compound, how does the Potency read?
**A.** 12.6 µM (active)

**Q.** Which Potency does the source give for `O=C(OCC1O[C@@H](OC(=O)c2cc(O)c(O)c(O)c2)[C@@H](OC(=O)c2cc(O)c(O)c(O)c2)[C@@H](OC(=O)c2cc(O)c(O)c(O)c2)[C@@H]1OC(=O)c1cc(O)c(O)c(O)c1)c1cc(O)c(O)c(O)c1` (stereo not given in full) here?
**A.** 0.501 µM (active)

**Q.** With `C[C@H]1C/C=C/[C@@H]2[C@@H]3O[C@]3(C)[C@@H](C)[C@H]3[C@H](Cc4ccccc4)NC(=O)[C@]32OC(=O)O/C=C/[C@](C)(O)C1=O` as the compound, how does the “activity change, negative = inhibition” value read?
**A.** 0.289% (inactive)

**Q.** Which Potency does the source give for `CC[N+](C)(CC)CCC[n+]1c(-c2ccccc2)c2cc(N)ccc2c2ccc(N)cc21` here?
**A.** 5.01 µM (active)

**Q.** For `COc1cccc(N2C(=O)NC(=O)/C(=C\c3ccc([N+](=O)[O-])s3)C2=O)c1`, which “activity change, negative = inhibition” value is on record?
**A.** -15.1% (inactive)

**Q.** Which “activity change, negative = inhibition” value does the source give for `C[C@@H]1C[C@H]2CC[C@H](O2)[C@H](C)C(=O)O[C@@H](C)C[C@@H]2CC[C@@H](O2)[C@@H](C)C(=O)O[C@H](C)C[C@H]2CC[C@H](O2)[C@H](C)C(=O)O[C@@H](C)C[C@@H]2CC[C@@H](O2)[C@@H](C)C(=O)O1` here?
**A.** -1.93% (inactive)

**Q.** Which “activity change, negative = inhibition” value does the source give for `C[C@]12O[C@H](C[C@@]1(O)C(=O)O)n1c3ccccc3c3c4c(c5c6ccccc6n2c5c31)CNC4=O` here?
**A.** 4.13% (inactive)

**Q.** Which “activity change, negative = inhibition” value does the source give for `CCN(CC)c1nc(C)cc(OP(=S)(OC)OC)n1` here?
**A.** -6.05% (inactive)

**Q.** Which “activity change, negative = inhibition” value does the source give for `CC(=O)[O][Sn]([c]1ccccc1)([c]1ccccc1)[c]1ccccc1` here?
**A.** -1.25% (inactive)

**Q.** `CN(C)C[C@H]1CCCC[C@]1(O)c1cccc(O)c1` was tested. Which “activity change, negative = inhibition” value did it give?
**A.** -3.36% (inactive)

**Q.** With `O=C1CCc2cccc3c2N1CC3` as the compound, how does the “activity change, negative = inhibition” value read?
**A.** 1.45% (inactive)

**Q.** Which “activity change, negative = inhibition” value does the source give for `N#Cc1cc(Br)c(O)c(Br)c1` here?
**A.** -1.65% (inactive)

**Q.** Which “activity change, negative = inhibition” value does the source give for `CCCCCCCCCCCCN=C(N)N` here?
**A.** -12.6% (inactive)

**Q.** With `CC(C)(Cc1c[nH]c2ccc(Cl)cc12)NCCOc1ccccc1OCC1CC1` as the compound, how does the “activity change, negative = inhibition” value read?
**A.** -0.797% (inactive)

**Q.** `COC([CH2][Hg])CNC(=O)c1ccccc1OCC(=O)O` (stereo not given) was tested. Which “activity change, negative = inhibition” value did it give?
**A.** 3.32% (inactive)
